Data taken from PubChem BioAssay (EPA / NIEHS).
Results filed as inconclusive are left out. Calls of active or inactive are those of the source. The calls were made as follows, unless noted: active = hit-call score of the fitted dose curve at least 0.9, where 1 is the maximum; inconclusive = response in the unintended direction; inactive = score below 0.9.

What was measured:
[1] = TOX21_p53_BLA_p2_viability: Viability Assessment in the Tox21 HCT-116 p53 Agonism Beta-lactamase Assay, Phase 2 (AID 2283591);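 also: compound exposure lasted 16 h at 37 °C; actives lower the ATP signal meaning cytotoxicity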
Method in brief: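 Cytotoxicity readout: CellTiter-Glo ATP luminescence, 30 min at room temperature, after the beta-lactamase read. Cells were HCT116 exposed 16 h at 37C to compounds pin-transferred at 217-fold dilution from DMSO stocks.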

[2] = TOX21_p53_BLA_p3_viability: Viability Assessment in the Tox21 HCT-116 p53 Agonism Beta-lactamase Assay, Phase 3 (AID 2283593);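 also: cells exposed to compound for 16 h before reading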
Method in brief: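 Cellular ATP was quantified by CellTiter-Glo luminescence, read after 30 min at room temperature. Beforehand, HCT116 cells (4000/well) received compound 5 h post-seeding, 217-fold diluted from DMSO, then incubated 16 h at 37C.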

[3] = molecular target: Cellular tumor antigen p53 (Homo sapiens) (UniProt P04637); assay: TOX21_p53_BLA_p5_ratio: Tox21 HCT-116 p53 Agonism Beta-lactamase Assay, Ratio, Phase 5 (AID 2283599)
Cellular tumor antigen p53 (Homo sapiens), sequence (P04637 whole entry, looked up): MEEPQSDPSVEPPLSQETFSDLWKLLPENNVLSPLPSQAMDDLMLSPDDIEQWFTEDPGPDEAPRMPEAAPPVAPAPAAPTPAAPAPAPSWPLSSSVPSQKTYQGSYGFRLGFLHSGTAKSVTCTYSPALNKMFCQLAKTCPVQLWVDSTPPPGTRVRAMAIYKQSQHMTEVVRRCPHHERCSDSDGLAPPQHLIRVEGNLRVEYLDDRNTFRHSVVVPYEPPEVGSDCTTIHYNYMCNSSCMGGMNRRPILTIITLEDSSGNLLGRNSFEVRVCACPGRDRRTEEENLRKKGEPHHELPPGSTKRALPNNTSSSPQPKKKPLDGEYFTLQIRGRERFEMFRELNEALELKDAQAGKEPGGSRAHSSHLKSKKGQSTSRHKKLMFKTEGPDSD
Method in brief: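 Beta-lactamase reporter ratio (blue 460 nm over green 530 nm, 405 nm excitation) after 2 h CCF4-AM loading, in HCT-116 cells exposed 16 h at 37 C to compounds pinned at 217-fold dilution. Increases relative to DMSO baseline scored.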

[4] = molecular target: Cellular tumor antigen p53 (Homo sapiens) (UniProt P04637); assay: TOX21_p53_BLA_p4_ratio: Tox21 HCT-116 p53 Agonism Beta-lactamase Assay, Ratio, Phase 4 (AID 2283601)
Method in brief: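 Signal is the blue/green (460nm/530nm) ratio of cleaved versus uncleaved CCF4-AM substrate, read after 2 h substrate loading. Cells were HCT116 carrying the p53-responsive beta-lactamase reporter, dosed 16 h at 37C, 5% CO2; CellTiter-Glo measured in parallel.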

[5] = TOX21_p53_BLA_p5_viability: Viability Assessment in the Tox21 HCT-116 p53 Agonism Beta-lactamase Assay, Phase 5 (AID 2283600)
Method in brief: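 Cells were plated at 4000/well, rested 5 h at 37C, then given compounds in DMSO (217-fold dilution) for 16 h at 37C, 5% CO2. Following the CCF4-AM beta-lactamase read, CellTiter-Glo was added and luminescence was read after 30 min at room temperature.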

[6] = molecular target: PGR (gene 5241) (UniProt P06401); assay: TOX21_PR_BLA_Followup_Antagonist_ratio: Tox21 HEK293 Progesterone Receptor (PR) Antagonism Beta-lactamase Follow-Up Assay, Ratio (AID 2283934);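 also: PR-UAS-bla HEK293T cells stimulated with 1 nM R5020 agonist for 16 hr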
PGR (gene 5241), sequence (P06401 whole entry, looked up): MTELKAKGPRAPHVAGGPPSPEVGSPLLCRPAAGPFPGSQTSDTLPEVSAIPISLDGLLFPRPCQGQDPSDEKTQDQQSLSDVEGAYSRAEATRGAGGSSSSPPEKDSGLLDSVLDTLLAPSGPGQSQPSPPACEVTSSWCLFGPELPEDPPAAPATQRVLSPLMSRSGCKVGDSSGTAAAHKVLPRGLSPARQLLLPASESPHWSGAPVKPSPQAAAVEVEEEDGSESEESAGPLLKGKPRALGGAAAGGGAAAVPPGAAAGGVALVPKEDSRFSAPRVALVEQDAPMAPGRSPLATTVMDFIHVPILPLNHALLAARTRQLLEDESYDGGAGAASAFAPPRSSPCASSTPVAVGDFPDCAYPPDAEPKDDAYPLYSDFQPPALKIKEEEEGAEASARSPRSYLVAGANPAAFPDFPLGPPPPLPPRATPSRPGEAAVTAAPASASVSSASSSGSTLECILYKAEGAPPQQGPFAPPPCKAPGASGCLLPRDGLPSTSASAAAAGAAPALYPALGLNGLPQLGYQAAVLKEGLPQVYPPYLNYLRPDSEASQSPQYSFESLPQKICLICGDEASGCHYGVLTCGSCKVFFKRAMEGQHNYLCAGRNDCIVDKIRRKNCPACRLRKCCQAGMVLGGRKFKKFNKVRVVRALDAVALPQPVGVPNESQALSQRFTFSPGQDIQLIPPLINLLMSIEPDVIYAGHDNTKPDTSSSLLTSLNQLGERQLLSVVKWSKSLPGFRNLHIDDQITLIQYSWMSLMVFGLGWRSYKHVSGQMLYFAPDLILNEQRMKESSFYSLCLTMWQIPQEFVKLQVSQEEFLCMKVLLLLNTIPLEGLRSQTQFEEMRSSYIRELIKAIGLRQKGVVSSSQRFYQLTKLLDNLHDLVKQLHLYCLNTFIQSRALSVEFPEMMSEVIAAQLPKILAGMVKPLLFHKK
Method in brief: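 Antagonist mode used 1 nM R5020 (final) as agonist on a beta-lactamase reporter line in HEK293T cells. Activity was taken from the substrate cleavage ratio after 16 hr exposure.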

[7] = TOX21_PR_BLA_Followup_Antagonist_viability: Viability Assessment in the Tox21 HEK293 Progesterone Receptor (PR) Antagonism Beta-lactamase Follow-Up Assay (AID 2283936);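 also: hits lower the luminescence signal meaning cytotoxicity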
Method in brief: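 PR-UAS-bla HEK293T cells (3,000/well, 2% charcoal-stripped FBS) given compound plus R5020 agonist, 16 h at 37C. CellTiter-Glo added after bla read, 30 min at room temperature; luminescence loss indicates cytotoxicity.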

[8] = molecular target: PGR (gene 5241) (UniProt P06401); assay: TOX21_PR_LUC_Followup_Antagonist: Tox21 HEK293 Progesterone Receptor (PR) Antagonism Luciferase Follow-Up Assay (AID 2283938);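 also: curve fitted upward as signal gain over DMSO baseline despite antagonist label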
Method in brief: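 HEK293-PR-A-luc cells were precultured 5 days in medium with 10% charcoal-stripped FBS, seeded 3,000/well, then exposed to compounds in DMSO for 16 h at 37C. Luciferase was read by ONE-Glo luminescence after 30 min at room temperature.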

[9] = TOX21_PR_LUC_Followup_Antagonist_viability: Viability Assessment in the Tox21 HEK293 Progesterone Receptor (PR) Antagonism Luciferase Follow-Up Assay (AID 2283940)
Method in brief: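 Cellular ATP, measured with luciferase-coupled CellTiter-Glo, served as the viability endpoint after HEK293-PR-A-luc cells were exposed to test compounds for 16 h at 37C.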

[10] = TOX21_PR_LUC_Followup_Agonist_viability: Viability Assessment in the Tox21 HEK293 Progesterone Receptor (PR) Agonism Luciferase Follow-Up Assay (AID 2283941);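 also: loss of signal means cytotoxicity so actives lower viability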
Method in brief: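 Luminescent ATP quantitation (CellTiter-Glo) serves as the read-out; a drop flags cytotoxic compounds. Cells are HEK293-PR-A-luc grown in 10% charcoal-stripped FBS, plated 3,000/well, and exposed to compound for 16 h.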

[11] = TOX21_p53_BLA_p4_viability: Viability Assessment in the Tox21 HCT-116 p53 Agonism Beta-lactamase Assay, Phase 4 (AID 2283597);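 also: hits lower the luminescence signal meaning cytotoxicity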
Method in brief: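 HCT116 p53-bla cells (4000/well) rested 5 h at 37C, then received compounds in DMSO (217-fold dilution) for 16 h at 37C, 5% CO2. CellTiter-Glo was added after the CCF4-AM read, and luminescence was read after 30 min at room temperature.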

[12] = molecular target: Cellular tumor antigen p53 (Homo sapiens) (UniProt P04637); assay: TOX21_p53_BLA_p3_ratio: Tox21 HCT-116 p53 Agonism Beta-lactamase Assay, Ratio, Phase 3 (AID 2283596)
Method in brief: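 HCT116 p53-bla cells (4000/well) given compound in DMSO (217-fold dilution) after 5 h, incubated 16 h at 37C. CCF4-AM substrate 2 h at room temperature; 460/530 nm emission ratio, gain fitted against DMSO.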

[13] = CCTE_Harrill_HTTr_Viability_MCF7: CCTE's 6-hour Cell Viability Assessment for the High-Throughput Transcriptomics (HTTr) Platform, in MCF-7 cells cultured in DMEM + 10% fetal bovine serum, Harrill Lab (AID 2284010; active = hit-call score of the fitted dose curve at least 0.9, where 1 is the maximum; inactive = score below 0.9)
Method in brief: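 Viability measured through PI dye exclusion by high-content imaging at 6 h post-dosing.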

[14] = CCTE_Harrill_HTTr_Apoptosis_MCF7: CCTE's 6-hour Apoptosis Assessment for the High-Throughput Transcriptomics (HTTr) Platform, in MCF-7 cells cultured in DMEM + 10% fetal bovine serum, Harrill Lab (AID 2284011; active = hit-call score of the fitted dose curve at least 0.9, where 1 is the maximum; inactive = score below 0.9)
Method in brief: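 MCF-7 cells in DMEM + 10% fetal bovine serum were exposed to chemicals for 6 hours over an eight-point dilution series. Caspase-3/7 activation was imaged by high content imaging with CellEvent Caspase 3/7 Green; bidirectional fitting used DMSO as baseline.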

[15] = CCTE_Harrill_HTTr_CellCount_MCF7: CCTE's Cell Proliferation Assessment for the High-Throughput Transcriptomics (HTTr) Platform, Harrill Lab (AID 2284012);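 also: count of Hoechst-stained nuclei per well by high-content imaging in MCF-7 cells; cells exposed to compound for six hours; intended direction is loss of nuclei count meaning fewer cells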
Method in brief: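 Nuclei counting (Hoechst, high content imaging) in MCF-7 after a 6 h treatment at eight concentrations. Activity fitted bidirectionally, DMSO as negative control.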

Measured: outcome

CCC(=O)OCC(=O)[C@@]1(OC(=O)CC)[C@@H](C)C[C@H]2[C@@H]3CCC4=CC(=O)C=C[C@]4(C)[C@@]3(F)[C@@H](O)C[C@@]21C
inactive: [1] | [2] | [3] | [4]

C=C(C)C(=O)OCCCCCCCCCCOC(=O)C(=C)C
inactive: [1] | [2] | [3]

C[C@@H]1C[C@H]2[C@@H]3C[C@H](F)C4=CC(=O)C(Cl)=C[C@]4(C)[C@@]3(F)[C@@H](O)C[C@]2(C)[C@@]1(O)C(=O)CO
inactive: [1] | [2] | [3] | [5] | [6] | [7] | [8] | [9] | [10]

CC1(C)[C@H]2CC[C@](C)(C2)[C@H]1O
inactive: [1] | [2] | [11] | [4]

CC(=O)c1ccc2c(c1)N(CCCN(C)C)c1ccccc1S2
inactive: [1] | [12] | [11] | [3]

Cc1ccc2c(c1)c1c3n2CCNC3CCC1 (stereo not given)
inactive: [1] | [12] | [11] | [3]

CC[N+](CC)(CC)CCOc1cccc(OCC[N+](CC)(CC)CC)c1OCC[N+](CC)(CC)CC
inactive: [1] | [12] | [11] | [3] | [4]

CCC(C)SSC(C)CC (stereo not given)
inactive: [1] | [12] | [11] | [3] | [5] | [4]

O=C(Nc1ccc(O)cc1)c1ccccc1O
inactive: [1] | [12] | [11]

ClC/C=C/CCl
inactive: [1] | [12] | [11] | [3] | [5]

O=C1c2ccccc2-c2ccccc21
inactive: [1] | [12] | [11] | [3]

CC[C@H](CC[C@@H](C)[C@H]1CC[C@H]2[C@@H]3CC=C4C[C@@H](O)CC[C@]4(C)[C@H]3CC[C@]12C)C(C)C
inactive: [1] | [12] | [11] | [3] | [5] | [4] | [13] | [14] | [15]

O=C(O)CNCC(=O)O
inactive: [1] | [12] | [11] | [3] | [5]

BrC/C=C/CBr
inactive: [1] | [12] | [11] | [3] | [5]

O=[N+]([O-])c1ccccc1CCO
inactive: [1] | [12] | [11] | [3] | [5]

Cc1ccc(=O)n(-c2ccccc2)c1
inactive: [1] | [12] | [11] | [3] | [4]
